These compounds were tested on Plasmodium falciparum (assay: GSK_TCMDC: Inhibition of Plasmodium falciparum 3D7 in whole red blood cells, using parasite LDH activity as an index of growth. Test compounds present at 2uM).
Type: functional

| Structure (SMILES) | Inhibition |
| --- | --- |
| OC(CNc1ccnc(Nc2ccc(Cl)cc2)n1)c1ccc(C(F)(F)F)cc1 (stereo not given) | 100% |
| CCCC(C)N(Cc1ccc(C(C)(C)C)cc1)C(=O)c1cccc(OC)c1 (stereo not given) | 100% |
| Cc1ccc(-n2nc3ccc(NC(=O)c4ccc([N+](=O)[O-])o4)cc3n2)cc1C | 94% |
| CCCC1(C)CSc2ccccc2C(c2ccccc2)N1 (stereo not given) | 87% |
| CC(=O)Nc1ncc(C(=O)Nc2cccc(-c3ccc(-c4nc5cc(C(F)(F)F)ccc5[nH]4)s3)c2)s1 | 100% |
| CC(=O)c1ccc(-c2ccc(C(=O)NCCCCN3CCC(c4ccc5c(c4O)CCCC5)CC3)cc2)cc1 | 100% |
| O=C(Nc1nc2cc(S(=O)(=O)NCCc3cccc(F)c3)ccc2n1CCCn1ccnc1)c1ccc(Cl)cc1.O=C(O)C(F)(F)F | 90% |
| Cc1cc(N/N=C/c2cccc([N+](=O)[O-])c2)c2cc(F)ccc2n1 | 100% |
| O=C(Cc1n[nH]c(=O)c2ccccc12)Nc1cccc(C(=O)Nc2cccc(C(F)(F)F)c2)c1 | 97% |
| Cc1ccc(Nc2nc(C)cc(NC3CCCC3)n2)cc1 | 100% |
| Nc1nccc2ccc(-c3ccc4nccn4c3)cc12.O=C(O)C(F)(F)F | 100% |
| Cc1nc2nc(N)nc(N)c2c(C)c1Cc1ccc(C(F)(F)F)cc1.Cl | 96% |
| Cc1cc(NCC(c2ccccc2)c2ccccc2)nc(NCC2CCCCC2)n1 | 100% |
| COc1ccc2nccc(N3CCC(CCNCc4cc5c(cn4)OCCO5)CC3)c2c1.Cl | 100% |
| COc1ccc(N(C)Cc2cnc3nc(N)nc(N)c3n2)cc1 | 98% |

— ChEMBL document CHEMBL1157539, “Thousands of chemical starting points for antimalarial lead identification” (Nature, 2010)
